# Measured values as given in PubChem BioAssay (NCI).
# About 83,000 compounds went through this panel and 20% of them were active in at least one assay; those are over-represented in the sample as a whole.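 Values shown are percent growth following 48 h exposure of cells in 96-well plates to a single concentration of compound; below 10 was considered active.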 Unmarked numbers belong to inactive results. The source made the active and inactive calls.
# Key:
# Test in all cases: NCI-60 one-dose screen, 48 h (100 = growth as untreated, 0 = no growth, -100 = all killed)
# Conditions in all cases: 10 µM unless noted
# NCI-H23 lung = tested on: NCI-H23 lung
# NCI-H226 lung = tested on: NCI-H226 lung
# NCI-H322M lung = tested on: NCI-H322M lung
# HOP-62 NSCLC = tested on: HOP-62 NSCLC
# NCI-H460 lung = tested on: NCI-H460 lung
# HOP-92 NSCLC = tested on: HOP-92 NSCLC
# NCI-H522 lung = tested on: NCI-H522 lung
# A549/ATCC NSCLC = tested on: A549/ATCC NSCLC
# 786-0 renal = tested on: 786-0 renal
# COLO 205 colon = tested on: COLO 205 colon
# DU-145 prostate = tested on: DU-145 prostate
# K-562 leukemia = tested on: K-562 leukemia
# MALME-3M melanoma = tested on: MALME-3M melanoma
# MDA-MB-231 breast = tested on: MDA-MB-231 breast
# RXF 393 renal = tested on: RXF 393 renal
# SF-268 CNS = tested on: SF-268 CNS
# SF-295 CNS = tested on: SF-295 CNS
# SF-539 CNS = tested on: SF-539 CNS
# UACC-257 melanoma = tested on: UACC-257 melanoma
# M14 melanoma = tested on: M14 melanoma
Structure (SMILES),growth (NCI-H23 lung),growth (NCI-H226 lung),growth (NCI-H322M lung) [%],growth (HOP-62 NSCLC),growth (NCI-H460 lung),growth (HOP-92 NSCLC),growth (NCI-H522 lung),growth (A549/ATCC NSCLC) [%],growth (786-0 renal),growth (COLO 205 colon),growth (DU-145 prostate),growth (K-562 leukemia),growth (MALME-3M melanoma),growth (MDA-MB-231 breast),growth (RXF 393 renal),growth (SF-268 CNS) [%],growth (SF-295 CNS),growth (SF-539 CNS),growth (UACC-257 melanoma),growth (M14 melanoma)
COc1ccc(OC)c(C(=O)/C=C/c2cc3c(c(OC)c2OC)OCO3)c1,57.8%,92%,71.1,101%,50.1%,62.2%,74.3%,62.7,100%,95.8%,41.7%,29.7%,80.9%,83.2%,63.9%,63.2,84.1%,87.6%,72.5%,78.6%
CCn1c(SCC(=O)c2ccc(Br)cc2)nnc1-c1ccncc1,105%,99%,110,109%,108%,114%,96%,106,114%,114%,103%,91.5%,105%,106%,113%,96.5,101%,99.3%,107%,108%
CC(C)(C)n1cc(-c2ccnc(NCCNS(=O)(=O)c3cccc4ccccc34)c2)c(-c2cccc(F)c2)n1,0.565% (active),-25.7% (active),20.8,26.4%,-26.9% (active),-19.3% (active),-38.9% (active),16.3,-91.4% (active),-67.9% (active),4.18% (active),-30% (active),-73.1% (active),-8.01% (active),-52.3% (active),29.5,-68.7% (active),-74.8% (active),-8.81% (active),-19% (active)
O=C1Nc2ccccc2[C@]12CC(c1ccccc1)=NN2,64.3%,77.7%,59.6,59.6%,21.5%,30.8%,39.4%,44.3,50.7%,3.6% (active),74.5%,21.8%,37.2%,53.4%,73.3%,47.5,45.6%,28.4%,67.8%,25.8%
C1=C(N2CCCC2)CCC1,100%,109%,109,103%,93.2%,65.8%,94.6%,99,105%,124%,108%,120%,100%,98.8%,93.1%,107,104%,87.4%,89.8%,96.2%
O=C1/C(=C/c2ccccc2Br)COc2ccc(O)c(O)c21,46.5%,86.3%,33.3,-5.9% (active),14.3%,36.9%,-45.2% (active),35.1,-41.6% (active),82.2%,13%,9.73% (active),-8.51% (active),0.858% (active),10.1%,10.9,62.9%,-25.7% (active),19.7%,31.5%
N#CCSc1nnc2n(Cc3ccccc3)c(=O)c3c4c(sc3n12)CCCC4,105%,102%,102,91.9%,108%,71.3%,104%,80.4,76.3%,106%,107%,70.5%,99.5%,98.8%,83%,98,102%,104%,98.9%,109%
CCN1CCN(Cc2cn(CC(=O)Nc3ccc4c(ccn4Cc4ccccc4)c3)nn2)CC1,104%,91.8%,98.8,96%,114%,87.6%,99.9%,102,97.8%,99.4%,105%,94.8%,99.5%,91.5%,111%,95.9,105%,102%,103%,98.7%
